From PubChem BioAssay AID651710 (Broad Institute, 2012) come the findings set out here.

SMILES strings stand for the structures. “And” between values parts separate entries of the source, which are not always exact repeats. Equal entries are not always repeated. Among all 360,000 compounds or so, about 1,600 (0.44%) were called active.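 How the source made its calls: active means every replicate showing at least 50% inhibition; inconclusive means mean inhibition at least 50% but not in every replicate; inactive means the rest.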 The list comes from a sample in which actives are over-represented; it also holds similar structures and randomly drawn compounds. Where a structure was tested more than once in an assay, its records may differ in their call.

In this test the target is DNA repair protein RAD52 homolog (Homo sapiens) (UniProt P43351). As to the kind of experiment: RAD52 DNA annealing inhibitors, primary screen, biochemical, FRET, single point, set 2 (AID 651710). The following applies: recombinant RAD52 DNA annealing, FRET fluorescence; at 18.7 µM; stronger effect = higher value.
DNA repair protein RAD52 homolog (Homo sapiens), sequence (P43351 whole entry, looked up): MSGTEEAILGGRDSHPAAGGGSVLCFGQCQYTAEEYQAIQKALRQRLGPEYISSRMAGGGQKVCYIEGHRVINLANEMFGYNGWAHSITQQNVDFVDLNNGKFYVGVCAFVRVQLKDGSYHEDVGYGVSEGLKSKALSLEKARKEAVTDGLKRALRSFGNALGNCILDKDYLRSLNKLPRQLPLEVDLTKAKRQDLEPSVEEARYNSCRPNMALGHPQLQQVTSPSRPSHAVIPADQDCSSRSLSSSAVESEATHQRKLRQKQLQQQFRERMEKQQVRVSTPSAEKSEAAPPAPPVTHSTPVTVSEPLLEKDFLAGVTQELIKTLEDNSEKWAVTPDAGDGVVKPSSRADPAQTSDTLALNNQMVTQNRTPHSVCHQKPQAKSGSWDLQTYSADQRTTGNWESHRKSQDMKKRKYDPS
By inhibition is commonly meant the drop in the measured response relative to a control, in per cent. For the molecule `CCCC(=O)Nc1ccc2c(c1)C(=O)N(C)C[C@H](OC)[C@@H](C)CN[C@H](C)CO2`, the inhibition is -5.47% (inactive). As to `CN1CCC[C@@H]1CCO[C@](C)(c1ccccc1)c1ccc(Cl)cc1`, the inhibition was 27.4% (inactive).

On to `C[C@H](O)C#Cc1ccc([C@@H]2[C@H](CO)N3CCCCN(CC4CC4)C[C@@H]23)cc1`, for which the inhibition was 8.98% (inactive). `Cc1ccc(-c2ccc3c(c2)O[C@@H](CN(C)C(=O)CC2CC2)[C@@H](C)CN([C@@H](C)CO)S3(=O)=O)cc1`: the inhibition is 18.4% (inactive).

As to `NC(N)=Nc1nc(-c2ccccc2)c2cc(Cl)ccc2n1`, the inhibition is 84.7% (active).

For `Cc1ccccc1S(=O)(=O)NCC[C@@H]1CC[C@@H](NS(=O)(=O)c2ccccc2C)[C@@H](CO)O1`, the inhibition was -0.528% (inactive). For `c1ccc2cc3c(NCCN4CCOCC4)ccnc3cc2c1` the value was 79% (active); for `COc1ccc2c3c(n(C)c2c1)[C@@H](CO)NCC31CCN(CC2CC2)CC1`, 55.9% (active). For the molecule `COc1ccc2sc(N(CCCN(C)C)C(=O)c3ccc(S(=O)(=O)N(C)C4CCCCC4)cc3)nc2c1`, the inhibition was 62.7% (active). For `CO[C@@H]1CN(C)C(=O)c2cc(NC(=O)NC(C)C)ccc2OC[C@@H](C)N(CC2CC2)C[C@@H]1C`, the inhibition is -2.47% (inactive). Regarding `COC(=O)N(C)C[C@@H]1OCc2cnnn2CCCC(=O)N([C@@H](C)CO)C[C@@H]1C`, the inhibition was 0.525% (inactive) and 0.31% (inactive). Regarding `COc1ccc(NC(=O)C2Cc3c(-c4cccc(NC(C)=O)c4)ccnc3O2)cc1OC` (configuration not stated), the inhibition is -0.756% (inactive). Consider `Cc1ccc(C(=O)N/C(=C\c2ccc(F)cc2)C(=O)NCCN2CCOCC2)cc1`, for which the inhibition was -4.68% (inactive).

Turning to `CC(C)NC(=O)N(C)C[C@H]1OCCCC[C@H](C)Oc2ccc(NC(=O)Nc3ccc(C(F)(F)F)cc3)cc2C(=O)N([C@H](C)CO)C[C@@H]1C`, the inhibition is -13.2% (inactive).

For the molecule `CC(C)NC(=O)N(C)C[C@H]1OCCCC[C@@H](C)Oc2ccc(NC(=O)C3CCCCC3)cc2C(=O)N([C@H](C)CO)C[C@H]1C`, the inhibition is -14% (inactive). Take `CN1c2ccc(-c3ccc(C#N)cc3)cc2[C@@H]2[C@@H](CCN2S(=O)(=O)c2cccc(F)c2)[C@@H]1CO`: the inhibition is 8.85% (inactive). Take `CN(C)C(=O)c1cccc(-c2cnc3c(NC=O)cc(-c4ccc(C(=O)N5CCOCC5)cc4)cn23)c1`: the inhibition is -29% (inactive). On to `COc1ccc(NC(=O)Nc2ccc3c(c2)[C@@H]2C[C@H](CC(=O)N4CCCCC4)O[C@H](CO)[C@@H]2O3)cc1`, for which the inhibition was -6.62% (inactive).

`Cn1c(=O)n(C)c2cc(C(=O)Nc3ccc(Br)cc3)ccc21`: the inhibition is -11.5% (inactive).

In the case of `Cc1cc2oc3ccc(NCCC4CCCN4C)cc3c(=O)c2cc1C` (configuration not stated), the inhibition is 60.4% (active). In the case of `C[C@@H]1CCCCO[C@H](CN(C)S(=O)(=O)c2cccs2)[C@H](C)CN([C@@H](C)CO)C(=O)c2cc(NS(=O)(=O)c3cccs3)ccc2O1`, the inhibition is -2.6% (inactive).

In the case of `O=C(C1CCCCC1)N1C[C@@H]2N[C@H](C1)C2c1ccc(-c2cccc(F)c2)cc1` (some centres not stated), the inhibition was 61% (active) and 30.9% (inactive). For the molecule `CC(C)NC(=O)N1C[C@@H]2[C@H](c3ccccc31)[C@H](CO)N2C(=O)C1CCCC1`, the inhibition was 0.805% (inactive). On to `CC(=O)Nc1cc(-c2ccc(N3CCN(C)CC3)cc2)cn2c(-c3cccc(C(=O)N(C)C)c3)cnc12`, for which the inhibition was 79.7% (active).

As for `OC[C@H]1[C@@H](c2ccc(/C=C/c3ccccc3)cc2)[C@H]2CN(Cc3cccnc3)CCCCN21`, the inhibition was 57.1% (active). On to `COCC(=O)N1CC(=O)N2[C@H](C1)[C@H](c1ccc(C#CC3CCCCC3)cc1)[C@@H]2CO`, for which the inhibition is 6.1% (inactive). With `CCc1c(C)nc2c(-c3ccccc3)c(C)nn2c1Nc1ccc(NC(C)=O)cc1`, the inhibition was -12.3% (inactive). On to `CO[C@@H]1CN(C)C(=O)c2ccc(NC(=O)C3CC3)cc2OC[C@@H](C)N(Cc2ccncc2)C[C@@H]1C`, for which the inhibition is 17% (inactive). Consider `CC=Cc1ccc2n(c1=O)C[C@@H]1[C@@H](CO)[C@H](C(=O)NCCCN3CCOCC3)[C@H]2N1Cc1cocn1` (mixture of isomers), for which the inhibition was -8.14% (inactive). Take `Oc1ccc(N=Cc2sc3ccccc3c2Cl)cc1`: the inhibition was 55.8% (active). Turning to `C[C@@H]1CN([C@@H](C)CO)S(=O)(=O)c2ccc(/C=C/c3ccccc3)cc2O[C@H]1CN(C)C(=O)C1CC1`, the inhibition is 14.6% (inactive).

For `C[C@@H]1CN([C@H](C)CO)C(=O)c2cccc(NC(=O)C3CCOCC3)c2O[C@H]1CN(C)S(=O)(=O)c1ccc(Cl)cc1`, the inhibition was -3.65% (inactive). In the case of `CC(C)NC(=O)N(C)C[C@H]1OCCCC[C@H](C)Oc2ccc(NS(=O)(=O)c3ccc(Cl)cc3)cc2C(=O)N([C@@H](C)CO)C[C@H]1C`, the inhibition is 15.1% (inactive). Regarding `CCN1CCCC1CNC(=O)c1cc2cc(OC)c(OC)cc2[nH]1` (configuration not stated), the inhibition is 2.51% (inactive). In the case of `CN(C)C(=O)C[C@@H]1C[C@@H]2c3cc(NC(=O)c4ccc5c(c4)OCO5)ccc3O[C@@H]2[C@H](CO)O1`, the inhibition was 5.11% (inactive). Regarding `CN1CCN(CCCNC(=O)c2ccc(/C=C3\Oc4ccccc4N(Cc4ccc(Cl)cc4)C3=O)cc2)CC1`, the inhibition is 94.8% (active). Consider `C[C@H]1CN([C@@H](C)CO)C(=O)Cc2cc(NS(=O)(=O)c3ccc(Cl)cc3)ccc2O[C@@H]1CN(C)S(=O)(=O)c1ccccc1`, for which the inhibition was 0.925% (inactive). In the case of `O=C1O[C@@H](c2ccccc2)[C@@H](c2ccccc2)N2[C@@H](c3ccccc3OCCO)[C@]3(C(=O)Nc4ccc(C#CC5(O)CCCCCC5)cc43)[C@@H](C(=O)N3CCCCCCC3)[C@H]12`, the inhibition was 6.97% (inactive). Take `Cc1cccc(NC(=S)NC23CN4CN(CN(C4)C2)C3)c1`: the inhibition is 82.8% (active).

Regarding `CCCN(C)C[C@@H]1Oc2ncc(-c3cccc(C(=O)N(C)C)c3)cc2C(=O)N([C@H](C)CO)C[C@@H]1C`, the inhibition was -4.17% (inactive). With `COc1ccccc1-c1ccc2c(c1)O[C@@H](CN(C)CC1CCOCC1)[C@H](C)CN([C@@H](C)CO)S2(=O)=O`, the inhibition was 17% (inactive). On to `CC(=O)c1cccc(-c2cnc3c(NC=O)cc(-c4ccccc4Oc4ccccc4)cn23)c1`, for which the inhibition was -29.2% (inactive). In the case of `COc1cccc2sc3cc(NCC[C@@H]4CCCN4C)ccc3c(=O)c12`, the inhibition was -48.1% (inactive). As for `CO[C@H]1CN(C)C(=O)c2ccc(NC(C)=O)cc2OC[C@H](C)N(CC2CC2)C[C@@H]1C`, the inhibition was 5.82% (inactive). For the molecule `COc1cccc(-c2cnc3c(c2)C(=O)N([C@@H](C)CO)C[C@@H](C)[C@H](CN(C)C(=O)CN(C)C)O3)c1`, the inhibition is 18.6% (inactive). For `C[C@@H]1CN([C@@H](C)CO)C(=O)CCCn2nncc2CO[C@H]1CN(C)C(=O)Nc1ccc(C(F)(F)F)cc1`, the inhibition was -10.9% (inactive) and -1.52% (inactive).

In the case of `O=C(c1cnccn1)N1CC(=O)N2[C@H](C1)[C@@H](c1ccc(C#CC3CCCCC3)cc1)[C@@H]2CO`, the inhibition was 13.7% (inactive). As for `O=C(C1CCCCC1)N1CC2(C1)[C@H](c1ccccc1)[C@H](CO)N2CC1CCCC1`, the inhibition is -23.5% (inactive). As for `C[C@H](CO)N1C[C@H](C)[C@@H](CN(C)S(C)(=O)=O)OCCCC[C@H](C)Oc2ccc(NC(=O)Nc3ccc(C(F)(F)F)cc3)cc2C1=O`, the inhibition is 9.95% (inactive). Take `C[C@H](CO)N1C[C@H](C)[C@@H](CN(C)Cc2ccc(Cl)c(Cl)c2)Oc2ccc(NS(=O)(=O)c3ccccc3)cc2C1=O`: the inhibition was -11.9% (inactive). On to `COc1cccc(NC(=O)Nc2ccc3c(c2)OC[C@@H](C)NC[C@@H](C)[C@H](OC)CN(C)C3=O)c1`, for which the inhibition is 84.4% (active). For `C[C@@H]1CCCCO[C@H](CN(C)Cc2ccccc2)[C@@H](C)CN([C@H](C)CO)C(=O)c2cc(NS(=O)(=O)c3ccc(Cl)cc3)ccc2O1`, the inhibition was 35.2% (inactive) and -9.61% (inactive). With `O=C1Nc2cc(C(=O)N3CCC(N4CCCCC4)CC3)ccc2S/C1=C\c1ccccc1`, the inhibition is 39.6% (inactive).

Regarding `O=C(C[C@H]1CC[C@H]2[C@@H](COC[C@H](O)CN2Cc2nccs2)O1)NCc1ccc(Oc2ccccc2)cc1`, the inhibition is 9.32% (inactive). In the case of `O=C(Cc1ccccn1)N[C@H]1CC[C@@H](CC(=O)N2CCCCC2)O[C@@H]1CO`, the inhibition is -3.74% (inactive). Turning to `CC(C)NC(=O)Nc1ccc2c(c1)CC(=O)N([C@H](C)CO)C[C@H](C)[C@@H](CN(C)C(=O)Nc1ccc(F)cc1)O2`, the inhibition was 16.5% (inactive). For `C[C@@H]1CN([C@@H](C)CO)C(=O)c2cc(NC(=O)Nc3ccccc3)ccc2O[C@@H]1CN(C)Cc1ccccc1` the value was 8.18% (inactive); for `COc1cccc(-c2ccc([C@@H]3[C@@H](CO)N4C(=O)CN(C(=O)C5CCCCC5)C[C@H]34)cc2)c1`, -17.9% (inactive). Then `O=C(CCC(=O)Nc1ccccc1)N/N=C/c1ccccc1F`, with -7.35% (inactive); and `COc1ccc(-c2ccc3c(c2)[C@@H]2[C@@H](CCN2C(=O)NC2CCCC2)[C@@H](CO)N3C)cc1`, with -19% (inactive).

Regarding `CCN(C[C@@H]1[C@H](c2ccccc2)[C@@H](CO)N1CC1CC1)C(=O)c1ccccn1`, the inhibition was -2.51% (inactive). `CC1CN(c2nc(Nc3ccccc3)nc(N)c2[N+](=O)[O-])CC(C)O1` (configuration not stated): the inhibition was -8.87% (inactive).
